From PubChem BioAssay (NCI)
About 79,000 compounds went through this panel and 15% of them were active in at least one assay; those are over-represented in the sample as a whole. Active and inactive are the calls of the source. Rule as the data show it: active = growth inhibition above about 70%; inactive = the rest.

Experiments:
[1] = NCI Yeast Anticancer Drug Screen. Data for the rad52 strain (AID 147);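 also: 0% = growth of vehicle-treated control cultures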; conditions: S. cerevisiae rad52 mutant growth inhibition, active compounds read high
Summary of the method: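 Inhibition of yeast growth, referenced to vehicle controls, was the measured output for a strain with defective DNA damage repair.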

[2] = NCI Yeast Anticancer Drug Screen. Data for the wt1 strain (AID 149);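 also: 0% = growth of vehicle-treated wt1 cultures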; conditions: S. cerevisiae wt1 strain (SPY 50644) growth inhibition, active compounds read high
Summary of the method: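 Growth inhibition read against vehicle controls after compound exposure of the wt1 yeast strain.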

[3] = NCI Yeast Anticancer Drug Screen. Data for the rad50EPP+ strain (AID 151);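 also: 0% = growth of vehicle-treated control cultures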; conditions: S. cerevisiae rad50 mutant strain, active compounds read high
Summary of the method: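 Genetically defined yeast (rad50EPP+, DNA damage repair alteration) is grown with compound, and inhibition of growth is expressed relative to vehicle-treated controls.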

[4] = NCI Yeast Anticancer Drug Screen. Data for the mgt1 strain (AID 153); conditions: S. cerevisiae mgt1 mutant growth inhibition, active compounds read high
Summary of the method: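 In the mgt1 strain, test compounds were added and growth inhibition was determined relative to vehicle-treated controls.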

[5] = NCI Yeast Anticancer Drug Screen. Data for the rad50 strain (AID 155);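 also: 0% = growth of vehicle-only cultures of the same strain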; conditions: S. cerevisiae rad50 strain growth inhibition, active compounds read high
Summary of the method: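 Readout: growth inhibition relative to vehicle-treated cultures. Compound exposure was carried out in a genetically defined yeast strain deficient in DNA damage repair.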

[6] = NCI Yeast Anticancer Drug Screen. Data for the mec2-1 strain (AID 157); conditions: S. cerevisiae mec2-1 strain, active compounds read high
Summary of the method: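 Each compound was tested on mec2-1 yeast, a strain altered in DNA damage repair or cell cycle control. Growth inhibition is reported relative to vehicle.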

[7] = NCI Yeast Anticancer Drug Screen. Data for the sgs1 mgt1 strain (AID 161);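 also: 0% = growth of cultures given vehicle only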; conditions: S. cerevisiae sgs1 mgt1 strain, active compounds read high
Summary of the method: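 Inhibition of yeast growth, normalised to vehicle-treated controls, is reported for a strain bearing genetic alterations in DNA damage repair.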

[8] = NCI Yeast Anticancer Drug Screen. Data for the CLN2oe strain (AID 163);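 also: 0% = growth of vehicle-only control cultures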; conditions: S. cerevisiae CLN2oe strain, active compounds read high
Summary of the method: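 First, the altered yeast strain was treated with each compound; second, its growth was measured; finally, inhibition was derived by comparison with vehicle controls.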

[9] = NCI Yeast Anticancer Drug Screen. Data for the cln2 rad14 strain (AID 165);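 also: 0% = growth equal to vehicle treated cultures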; conditions: S. cerevisiae cln2 rad14 strain, active compounds read high
Summary of the method: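 Test compounds were added to cln2 rad14 yeast cultures; inhibition of growth was then determined by comparison with vehicle treatment.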

[10] = NCI Yeast Anticancer Drug Screen. Data for the wt2 strain (AID 169);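 also: 0% = growth of vehicle-treated yeast cultures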; conditions: S. cerevisiae wt2 strain growth inhibition, active compounds read high
Summary of the method: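 The panel's yeast strains carry defined changes in DNA repair or cell cycle genes. Each strain is grown with compound, and growth loss is scored relative to vehicle.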

[11] = NCI Yeast Anticancer Drug Screen. Data for the mlh1 strain (AID 171);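 also: 0% = growth of vehicle-treated control cultures of the same strain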; conditions: S. cerevisiae mlh1 strain growth inhibition, active compounds read high
Summary of the method: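 Inhibition values reflect reduced yeast growth in the presence of compound, referenced to vehicle controls, using a strain chosen for its alteration in DNA repair or cell cycle control.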

[12] = NCI Yeast Anticancer Drug Screen. Data for the sgs1 strain (AID 173);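 also: 0% = growth of vehicle-only control cultures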; conditions: S. cerevisiae sgs1 mutant, active compounds read high
Summary of the method: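 Vehicle-treated cultures served as reference for growth inhibition of a yeast strain altered in DNA damage repair or cell cycle control after compound exposure.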

[13] = NCI Yeast Anticancer Drug Screen. Data for the mlh1 rad18 strain (AID 175); conditions: S. cerevisiae mlh1 rad18 strain growth inhibition, active compounds read high
Summary of the method: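 Inhibition values reflect reduced growth of mutant yeast versus vehicle-treated controls following compound exposure; the mutations affect DNA damage repair.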

[14] = NCI Yeast Anticancer Drug Screen. Data for the rad18 strain (AID 177); conditions: S. cerevisiae rad18 mutant growth inhibition, active compounds read high
Summary of the method: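 Steps: expose repair-mutant yeast to compound; measure growth; express as inhibition relative to vehicle control.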

[15] = NCI Yeast Anticancer Drug Screen. Data for the bub3 strain (AID 167); conditions: S. cerevisiae bub3 mutant strain, active compounds read high
Summary of the method: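 Readout: yeast growth inhibition, expressed relative to vehicle-only wells. The test organism is a mutant strain from a panel with lesions in DNA repair or checkpoint genes.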

[16] = NCI Yeast Anticancer Drug Screen. Data for the rad14 strain (AID 159);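 also: 0% = growth of vehicle-treated control cultures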; conditions: S. cerevisiae rad14 strain growth inhibition, active compounds read high
Summary of the method: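 Growth inhibition vs vehicle controls; genetically altered yeast strain (DNA damage repair defect) treated with test compounds.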

[17] = at 5.0 µM (retest, dose inferred, filed as 0.5)
[18] = at 50.0 µM (retest, dose inferred, filed as 5.0)

Measured: growth inhibition

Cc1ccc(C2C(Cl)C(=O)N2n2cnc3ccccc3c2=O)cc1 (stereo not given)
inactive: [1]; at 1.2 µM 6% | [1]; at 3.7 µM 11% | [1]; at 11.0 µM 8% | [1]; at 33.0 µM 9% | [1]; at 100.0 µM -8% | [2]; at 1.2 µM 8% | [2]; at 3.7 µM 14% | [2]; at 11.0 µM 19% | [2]; at 33.0 µM 6% | [2]; at 100.0 µM 6% | [3]; at 1.2 µM -13% | [3]; at 3.7 µM -6% | [3]; at 11.0 µM -3% | [3]; at 33.0 µM 34% | [3]; at 100.0 µM 51% | [4]; at 1.2 µM -15% | [4]; at 3.7 µM -11% | [4]; at 11.0 µM -23% | [4]; at 33.0 µM -19% | [4]; at 100.0 µM -27% | [5]; at 1.2 µM -2% | [5]; at 3.7 µM 0% | [5]; [17] 14% | [5]; at 11.0 µM -6% | [5]; at 33.0 µM -6% | [5]; [18] -4% | [5]; at 50.0 µM -15.2% | [5]; at 100.0 µM -20% | [6]; at 1.2 µM -6% | [6]; at 3.7 µM -12% | [6]; [17] -16% | [6]; at 11.0 µM -10% | [6]; at 33.0 µM -11% | [6]; [18] 10% | [6]; at 50.0 µM 12.5% | [6]; at 100.0 µM -15% | [7]; [17] -4% | [7]; [18] 20% | [7]; at 50.0 µM -0.75% | [8]; at 1.2 µM -23% | [8]; at 3.7 µM -43% | [8]; at 11.0 µM -18% | [8]; at 33.0 µM -54% | [8]; at 100.0 µM -20% | [9]; [17] 4% | [9]; [18] 28% | [9]; at 50.0 µM 6.4% | [10]; at 1.2 µM -15% | [10]; at 3.7 µM -19% | [10]; at 11.0 µM -18% | [10]; at 33.0 µM -23% | [10]; at 100.0 µM -8% | [11]; at 1.2 µM -39% | [11]; at 3.7 µM -39% | [11]; at 11.0 µM -41% | [11]; at 33.0 µM -34% | [11]; at 100.0 µM -4% | [12]; at 1.2 µM 11% | [12]; at 3.7 µM 17% | [12]; at 11.0 µM 11% | [12]; at 33.0 µM 22% | [12]; at 100.0 µM 30% | [13]; [17] -9% | [13]; [18] 6% | [13]; at 50.0 µM -11.2% | [14]; at 1.2 µM -1% | [14]; at 3.7 µM 6% | [14]; at 11.0 µM -1% | [14]; at 33.0 µM -7% | [14]; at 100.0 µM -5%

O=C(NCCCNCCCNC(=O)c1cc(-c2ccccc2)nc2ccccc12)c1cc(-c2ccccc2)nc2ccccc12
inactive: [1]; at 1.2 µM -4% | [1]; at 3.7 µM -2% | [1]; at 11.0 µM -4% | [1]; at 33.0 µM 6% | [1]; at 100.0 µM 11% | [2]; at 1.2 µM -1% | [2]; at 3.7 µM -1% | [2]; at 11.0 µM -3% | [2]; at 33.0 µM -2% | [2]; at 100.0 µM -5% | [3]; at 1.2 µM -1% | [3]; at 3.7 µM 5% | [3]; at 11.0 µM 14% | [3]; at 33.0 µM 24% | [3]; at 100.0 µM 19% | [4]; at 1.2 µM -2% | [4]; at 3.7 µM -1% | [4]; at 11.0 µM -3% | [4]; at 33.0 µM 20% | [4]; at 100.0 µM 61% | [5]; at 1.2 µM -3% | [5]; at 3.7 µM -2% | [5]; [17] -13% | [5]; at 11.0 µM -4% | [5]; at 33.0 µM 27% | [5]; [18] 54% | [5]; at 50.0 µM 37.3% | [5]; at 100.0 µM 51% | [6]; at 1.2 µM -2% | [6]; at 3.7 µM -4% | [6]; [17] -11% | [6]; at 11.0 µM -5% | [6]; at 33.0 µM 10% | [6]; [18] 19% | [6]; at 50.0 µM 37.7% | [6]; at 100.0 µM 47% | [7]; [17] 0% | [7]; [18] -8% | [7]; at 50.0 µM 56.2% | [8]; at 1.2 µM -3% | [8]; at 3.7 µM -1% | [8]; at 11.0 µM -4% | [8]; at 33.0 µM 14% | [8]; at 100.0 µM 24% | [9]; [17] 40% | [9]; [18] 42% | [9]; at 50.0 µM 37.8% | [15]; at 1.2 µM -3% | [15]; at 3.7 µM -1% | [15]; [17] 3% | [15]; at 11.0 µM -1% | [15]; at 33.0 µM 11% | [15]; [18] 58% | [15]; at 50.0 µM 64.1% | [15]; at 100.0 µM 44% | [10]; at 1.2 µM -3% | [10]; at 3.7 µM -4% | [10]; at 11.0 µM -4% | [10]; at 33.0 µM 1% | [10]; at 100.0 µM 11% | [11]; at 1.2 µM -4% | [11]; at 3.7 µM -1% | [11]; at 11.0 µM -1% | [11]; at 33.0 µM 16% | [11]; at 100.0 µM 46% | [12]; at 1.2 µM -3% | [12]; at 3.7 µM -2% | [12]; at 11.0 µM -1% | [12]; at 33.0 µM 7% | [12]; at 100.0 µM 11% | [14]; at 1.2 µM -4% | [14]; at 3.7 µM -3% | [14]; at 11.0 µM -4% | [14]; at 33.0 µM 13% | [14]; at 100.0 µM 34%

Cc1cc(N=Nc2ccc(S(=O)(=O)[O-])cc2)cc(C(=O)[O-])c1[O-].NC1CCCCC1N.[Na+].[Pt+4]
active: [1]; at 11.0 µM 99% | [1]; at 33.0 µM 98% | [1]; at 100.0 µM 98% | [2]; at 11.0 µM 98% | [2]; at 33.0 µM 98% | [2]; at 100.0 µM 98% | [3]; at 3.7 µM 95% | [3]; at 11.0 µM 99% | [3]; at 33.0 µM 99% | [3]; at 100.0 µM 98% | [4]; at 11.0 µM 99% | [4]; at 33.0 µM 99% | [4]; at 100.0 µM 98% | [5]; at 3.7 µM 84% | [5]; at 11.0 µM 98% | [5]; at 33.0 µM 98% | [5]; [18] 98% | [5]; at 50.0 µM 87.7% | [5]; at 100.0 µM 98%
inactive: [1]; at 1.2 µM 6% | [1]; at 3.7 µM 33% | [2]; at 1.2 µM 3% | [2]; at 3.7 µM 44% | [3]; at 1.2 µM 25% | [4]; at 1.2 µM 34% | [4]; at 3.7 µM 66% | [5]; at 1.2 µM -23% | [5]; [17] 20% | [16]; at 1.2 µM -4% | [16]; at 3.7 µM 52%
